From PMC7862700, “An all-to-all approach to the identification of sequence-specific readers for epigenetic DNA modifications on cytosine”

How the values were obtained:
Assay in all cases: DAPPL (digital affinity profiling via proximity ligation, sequencing); 10 mM Tris-HCl pH 7.5, 50 mM NaCl, 1 mM DTT, 4% glycerol, room temperature, 30 min; GST-TFs on glutathione beads, 16-mer random dsDNA library, 0.1% formaldehyde crosslink after washing; high values mean tight binding
Conditions in all cases: protein: recombinant; tags: N-terminal GST; dsDNA, one strand shown
ELK1 = target: T1, ELK1 (Homo sapiens, UniProt P19419 1-428)
T1 sequence: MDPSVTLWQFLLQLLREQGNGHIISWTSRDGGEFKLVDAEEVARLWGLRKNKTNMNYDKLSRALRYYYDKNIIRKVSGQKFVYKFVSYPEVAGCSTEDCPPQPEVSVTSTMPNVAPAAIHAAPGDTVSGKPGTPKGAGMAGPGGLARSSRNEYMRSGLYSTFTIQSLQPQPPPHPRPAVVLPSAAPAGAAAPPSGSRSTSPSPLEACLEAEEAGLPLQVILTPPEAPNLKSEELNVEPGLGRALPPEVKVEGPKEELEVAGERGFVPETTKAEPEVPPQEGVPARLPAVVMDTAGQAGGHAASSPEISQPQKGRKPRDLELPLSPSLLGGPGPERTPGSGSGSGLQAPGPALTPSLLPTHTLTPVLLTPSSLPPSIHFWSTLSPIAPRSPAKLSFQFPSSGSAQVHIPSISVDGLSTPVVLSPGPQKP
Summary of the method: (§1)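 The binding signal reported is, for every hexamer, its read frequency for a factor over its read frequency for the tag-only sample. Reads came from pools of yeast-expressed, GST-fused human transcription factors on glutathione beads, barcoded with DNA and mixed with that sample, which were incubated with 200 nmole of a random double-stranded 16-mer DNA library in Tris/NaCl/DTT/glycerol buffer at room temperature for 30 min. After washing, the pools were crosslinked with 0.1% formaldehyde, proximity-ligated with BsaI/T4 ligase for 1 h at 37 °C, PCR-amplified and sequenced on an Illumina NextSeq500.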

GABPA = target: T2, GABPA (Homo sapiens, UniProt Q06546 1-454)
T2 sequence: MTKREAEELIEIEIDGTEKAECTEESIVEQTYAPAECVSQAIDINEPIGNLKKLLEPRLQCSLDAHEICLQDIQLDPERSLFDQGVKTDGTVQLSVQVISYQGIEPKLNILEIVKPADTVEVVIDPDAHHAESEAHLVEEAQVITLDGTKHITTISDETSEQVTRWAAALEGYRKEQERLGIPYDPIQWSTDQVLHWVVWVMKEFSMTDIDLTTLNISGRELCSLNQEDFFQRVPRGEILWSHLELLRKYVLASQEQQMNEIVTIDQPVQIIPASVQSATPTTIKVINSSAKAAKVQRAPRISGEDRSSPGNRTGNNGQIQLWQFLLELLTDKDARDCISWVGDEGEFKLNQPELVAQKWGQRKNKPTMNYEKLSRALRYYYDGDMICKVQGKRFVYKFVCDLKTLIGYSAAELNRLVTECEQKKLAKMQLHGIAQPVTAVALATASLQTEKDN
Summary of the method: as §1

ERG = target: T3, ERG (Homo sapiens, UniProt P11308 1-479)
T3 sequence: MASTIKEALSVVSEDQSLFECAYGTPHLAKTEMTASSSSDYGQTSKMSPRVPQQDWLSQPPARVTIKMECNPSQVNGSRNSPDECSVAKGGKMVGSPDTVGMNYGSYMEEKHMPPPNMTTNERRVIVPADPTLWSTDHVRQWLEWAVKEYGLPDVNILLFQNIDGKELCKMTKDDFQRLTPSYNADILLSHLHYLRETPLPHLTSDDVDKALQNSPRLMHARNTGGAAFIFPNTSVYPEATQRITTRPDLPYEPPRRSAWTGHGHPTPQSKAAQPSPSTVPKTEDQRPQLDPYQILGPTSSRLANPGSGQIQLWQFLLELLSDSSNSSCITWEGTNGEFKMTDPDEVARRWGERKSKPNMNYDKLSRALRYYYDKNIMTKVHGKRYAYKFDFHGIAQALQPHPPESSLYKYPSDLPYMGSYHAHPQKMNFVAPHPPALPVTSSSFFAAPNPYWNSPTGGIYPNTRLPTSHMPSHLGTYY
Summary of the method: as §1

ELF1 = ELF1 (Homo sapiens, UniProt P32519 1-619)
Chain of ELF1 (P32519 whole entry): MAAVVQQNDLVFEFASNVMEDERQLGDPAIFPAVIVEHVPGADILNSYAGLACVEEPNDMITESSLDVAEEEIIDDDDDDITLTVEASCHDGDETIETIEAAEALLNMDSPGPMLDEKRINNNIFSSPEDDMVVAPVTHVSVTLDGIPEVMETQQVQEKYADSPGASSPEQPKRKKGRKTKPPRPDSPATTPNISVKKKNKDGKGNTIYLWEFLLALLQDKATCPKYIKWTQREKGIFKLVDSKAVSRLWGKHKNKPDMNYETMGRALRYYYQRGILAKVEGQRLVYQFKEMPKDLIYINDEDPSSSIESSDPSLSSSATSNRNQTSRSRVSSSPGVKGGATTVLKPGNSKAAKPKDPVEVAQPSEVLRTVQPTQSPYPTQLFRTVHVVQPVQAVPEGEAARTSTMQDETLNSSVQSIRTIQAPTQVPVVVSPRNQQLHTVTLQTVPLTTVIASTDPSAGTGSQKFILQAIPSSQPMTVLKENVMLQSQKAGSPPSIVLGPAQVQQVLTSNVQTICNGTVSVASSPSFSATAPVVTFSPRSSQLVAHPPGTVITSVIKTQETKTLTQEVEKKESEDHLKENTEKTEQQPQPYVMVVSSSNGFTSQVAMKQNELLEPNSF
Summary of the method: as §1

EHF = target: T4, EHF (Homo sapiens, UniProt Q9NZC4 1-300)
T4 sequence: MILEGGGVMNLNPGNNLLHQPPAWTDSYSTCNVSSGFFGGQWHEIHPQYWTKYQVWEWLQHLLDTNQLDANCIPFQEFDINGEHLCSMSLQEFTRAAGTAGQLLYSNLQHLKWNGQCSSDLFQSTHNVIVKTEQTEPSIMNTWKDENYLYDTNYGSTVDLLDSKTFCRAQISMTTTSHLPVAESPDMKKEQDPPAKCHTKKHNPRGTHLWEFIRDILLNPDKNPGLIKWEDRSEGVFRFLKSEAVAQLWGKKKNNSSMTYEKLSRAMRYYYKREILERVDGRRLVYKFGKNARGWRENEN
Summary of the method: as §1

SPIB = SPIB (Homo sapiens, UniProt Q01892 1-262)
Chain of SPIB (Q01892 whole entry): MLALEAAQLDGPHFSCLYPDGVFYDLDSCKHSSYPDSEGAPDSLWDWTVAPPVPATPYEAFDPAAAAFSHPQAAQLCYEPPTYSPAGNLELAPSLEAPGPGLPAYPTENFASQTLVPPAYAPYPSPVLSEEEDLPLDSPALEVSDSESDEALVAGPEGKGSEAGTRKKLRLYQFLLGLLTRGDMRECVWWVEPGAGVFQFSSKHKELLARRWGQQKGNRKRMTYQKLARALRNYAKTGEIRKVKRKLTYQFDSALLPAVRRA
Summary of the method: as §1

ELK3 = target: T5, ELK3 (Homo sapiens, UniProt P41970 1-407)
T5 sequence: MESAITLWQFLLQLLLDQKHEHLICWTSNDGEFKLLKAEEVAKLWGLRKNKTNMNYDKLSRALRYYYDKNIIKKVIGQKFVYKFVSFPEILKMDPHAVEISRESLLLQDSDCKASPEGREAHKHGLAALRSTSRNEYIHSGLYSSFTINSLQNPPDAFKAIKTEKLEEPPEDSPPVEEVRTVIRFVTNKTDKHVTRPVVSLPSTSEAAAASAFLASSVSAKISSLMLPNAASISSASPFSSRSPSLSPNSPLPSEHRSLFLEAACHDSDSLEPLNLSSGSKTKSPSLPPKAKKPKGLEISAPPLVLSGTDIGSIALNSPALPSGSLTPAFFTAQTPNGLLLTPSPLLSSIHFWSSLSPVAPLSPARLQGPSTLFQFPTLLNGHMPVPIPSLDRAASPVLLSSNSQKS
Summary of the method: as §1

ELF4 = ELF4 (Homo sapiens, UniProt Q99607 1-663)
Chain of ELF4 (Q99607 whole entry): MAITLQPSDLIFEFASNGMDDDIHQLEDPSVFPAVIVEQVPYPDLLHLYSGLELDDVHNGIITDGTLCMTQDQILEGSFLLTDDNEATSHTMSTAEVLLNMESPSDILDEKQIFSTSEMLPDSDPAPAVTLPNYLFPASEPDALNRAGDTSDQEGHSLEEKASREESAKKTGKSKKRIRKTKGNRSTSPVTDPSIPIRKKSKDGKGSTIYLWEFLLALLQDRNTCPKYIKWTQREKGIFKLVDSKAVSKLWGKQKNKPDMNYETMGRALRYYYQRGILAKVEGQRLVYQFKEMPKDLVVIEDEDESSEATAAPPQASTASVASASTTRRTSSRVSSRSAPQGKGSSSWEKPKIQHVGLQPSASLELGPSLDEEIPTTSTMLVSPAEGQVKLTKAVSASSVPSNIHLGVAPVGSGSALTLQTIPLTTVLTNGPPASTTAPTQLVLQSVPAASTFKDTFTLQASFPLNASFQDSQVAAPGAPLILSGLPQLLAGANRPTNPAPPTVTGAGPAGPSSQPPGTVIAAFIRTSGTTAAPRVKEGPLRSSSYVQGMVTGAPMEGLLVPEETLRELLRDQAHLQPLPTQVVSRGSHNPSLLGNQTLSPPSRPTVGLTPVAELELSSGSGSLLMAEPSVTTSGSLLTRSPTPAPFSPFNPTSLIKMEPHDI
Summary of the method: as §1

ELK4 = target: T6, ELK4 (Homo sapiens, UniProt P28324-2 1-405)
T6 sequence: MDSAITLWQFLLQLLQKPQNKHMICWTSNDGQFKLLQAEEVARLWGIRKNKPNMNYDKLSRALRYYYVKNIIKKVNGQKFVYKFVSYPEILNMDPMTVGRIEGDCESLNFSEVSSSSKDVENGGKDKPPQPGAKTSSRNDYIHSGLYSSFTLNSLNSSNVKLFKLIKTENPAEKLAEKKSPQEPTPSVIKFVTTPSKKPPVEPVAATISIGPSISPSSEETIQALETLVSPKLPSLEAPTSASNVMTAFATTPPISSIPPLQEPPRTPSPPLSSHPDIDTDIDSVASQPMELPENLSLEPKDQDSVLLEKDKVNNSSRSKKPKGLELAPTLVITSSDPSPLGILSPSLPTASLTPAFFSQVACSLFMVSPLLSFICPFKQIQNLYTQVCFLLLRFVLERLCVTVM
Summary of the method: as §1

ELF3 = target: T7, ELF3 (Homo sapiens, UniProt P78545 1-371)
T7 sequence: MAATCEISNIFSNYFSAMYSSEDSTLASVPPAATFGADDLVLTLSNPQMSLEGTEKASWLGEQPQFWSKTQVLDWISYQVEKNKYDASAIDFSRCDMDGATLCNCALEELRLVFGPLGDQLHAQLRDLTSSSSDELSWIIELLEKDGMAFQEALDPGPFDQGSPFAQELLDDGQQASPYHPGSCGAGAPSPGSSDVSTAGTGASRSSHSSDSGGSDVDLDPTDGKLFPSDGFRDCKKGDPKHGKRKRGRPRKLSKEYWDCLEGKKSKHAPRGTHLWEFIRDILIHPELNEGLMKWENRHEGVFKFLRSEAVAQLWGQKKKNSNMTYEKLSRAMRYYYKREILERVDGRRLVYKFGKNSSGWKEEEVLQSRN
Summary of the method: as §1

ETV1 = ETV1 (Homo sapiens, UniProt P50549 1-477)
Chain of ETV1 (P50549 whole entry): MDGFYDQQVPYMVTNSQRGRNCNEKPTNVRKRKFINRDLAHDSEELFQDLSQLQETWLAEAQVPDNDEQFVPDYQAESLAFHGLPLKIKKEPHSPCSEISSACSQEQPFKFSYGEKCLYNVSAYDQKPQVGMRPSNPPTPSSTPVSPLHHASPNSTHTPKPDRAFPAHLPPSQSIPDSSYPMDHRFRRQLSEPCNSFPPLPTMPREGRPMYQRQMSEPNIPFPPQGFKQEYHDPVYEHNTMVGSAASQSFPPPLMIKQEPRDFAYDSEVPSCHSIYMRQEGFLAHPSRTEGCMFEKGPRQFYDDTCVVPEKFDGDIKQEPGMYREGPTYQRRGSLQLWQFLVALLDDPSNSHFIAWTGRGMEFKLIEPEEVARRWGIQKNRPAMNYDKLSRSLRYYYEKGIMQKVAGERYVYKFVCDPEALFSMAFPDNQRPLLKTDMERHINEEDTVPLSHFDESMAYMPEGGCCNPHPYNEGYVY
Summary of the method: as §1

ERF = target: T8, ERF (Homo sapiens, UniProt P50548 1-548)
T8 sequence: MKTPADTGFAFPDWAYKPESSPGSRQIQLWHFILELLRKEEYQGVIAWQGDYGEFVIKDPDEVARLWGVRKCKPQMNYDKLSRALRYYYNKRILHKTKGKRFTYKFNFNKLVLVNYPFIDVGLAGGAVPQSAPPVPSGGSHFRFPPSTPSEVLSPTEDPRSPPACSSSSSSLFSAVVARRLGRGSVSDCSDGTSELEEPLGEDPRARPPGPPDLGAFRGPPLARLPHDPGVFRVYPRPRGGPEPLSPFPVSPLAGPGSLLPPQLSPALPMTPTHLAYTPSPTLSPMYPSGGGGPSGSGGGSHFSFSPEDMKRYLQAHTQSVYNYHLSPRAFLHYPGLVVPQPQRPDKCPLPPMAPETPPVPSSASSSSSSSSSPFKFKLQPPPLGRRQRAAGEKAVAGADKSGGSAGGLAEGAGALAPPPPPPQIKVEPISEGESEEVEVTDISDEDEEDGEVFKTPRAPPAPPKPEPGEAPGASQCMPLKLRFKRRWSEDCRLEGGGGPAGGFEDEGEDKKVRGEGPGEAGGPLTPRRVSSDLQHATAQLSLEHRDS
Summary of the method: as §1

ETV3L = target: T9, ETV3L (Homo sapiens, UniProt Q6ZN32 1-361)
T9 sequence: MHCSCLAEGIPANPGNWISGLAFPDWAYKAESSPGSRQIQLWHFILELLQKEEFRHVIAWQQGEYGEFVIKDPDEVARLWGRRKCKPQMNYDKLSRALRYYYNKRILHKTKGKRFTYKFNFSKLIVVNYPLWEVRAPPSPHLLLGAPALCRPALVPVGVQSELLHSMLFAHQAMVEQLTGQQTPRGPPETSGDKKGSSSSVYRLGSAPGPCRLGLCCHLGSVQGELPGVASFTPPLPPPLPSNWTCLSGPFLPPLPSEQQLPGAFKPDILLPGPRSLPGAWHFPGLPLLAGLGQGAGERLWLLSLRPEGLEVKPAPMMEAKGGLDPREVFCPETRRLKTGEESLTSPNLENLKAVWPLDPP
Summary of the method: as §1

ETS2 = target: T10, ETS2 (Homo sapiens, UniProt P15036 1-469)
T10 sequence: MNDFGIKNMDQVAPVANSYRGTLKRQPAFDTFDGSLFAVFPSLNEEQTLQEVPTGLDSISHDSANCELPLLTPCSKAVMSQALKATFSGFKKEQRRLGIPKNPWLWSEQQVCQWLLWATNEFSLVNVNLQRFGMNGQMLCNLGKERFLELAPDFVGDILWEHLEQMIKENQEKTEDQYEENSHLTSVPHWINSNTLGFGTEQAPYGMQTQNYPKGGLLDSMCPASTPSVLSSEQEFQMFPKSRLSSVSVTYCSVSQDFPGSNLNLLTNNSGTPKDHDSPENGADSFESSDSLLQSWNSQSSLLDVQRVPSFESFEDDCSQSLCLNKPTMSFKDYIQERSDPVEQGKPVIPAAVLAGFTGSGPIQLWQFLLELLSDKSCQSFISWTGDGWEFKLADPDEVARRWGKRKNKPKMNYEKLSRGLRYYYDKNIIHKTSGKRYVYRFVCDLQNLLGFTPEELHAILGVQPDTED
Summary of the method: as §1

SPDEF = target: T11, SPDEF (Homo sapiens, UniProt O95238 1-335)
T11 sequence: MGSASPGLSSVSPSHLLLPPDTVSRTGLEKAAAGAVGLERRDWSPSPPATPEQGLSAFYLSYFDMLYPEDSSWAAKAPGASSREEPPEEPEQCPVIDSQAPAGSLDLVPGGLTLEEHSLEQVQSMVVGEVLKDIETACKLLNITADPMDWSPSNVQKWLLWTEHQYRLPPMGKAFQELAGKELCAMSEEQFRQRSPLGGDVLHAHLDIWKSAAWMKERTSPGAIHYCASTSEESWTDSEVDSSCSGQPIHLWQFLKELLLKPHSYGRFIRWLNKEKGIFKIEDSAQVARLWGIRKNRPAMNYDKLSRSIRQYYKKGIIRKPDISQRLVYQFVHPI
Summary of the method: as §1

ETV3 = target: T12, ETV3 (Homo sapiens, UniProt P41162-2 1-143)
T12 sequence: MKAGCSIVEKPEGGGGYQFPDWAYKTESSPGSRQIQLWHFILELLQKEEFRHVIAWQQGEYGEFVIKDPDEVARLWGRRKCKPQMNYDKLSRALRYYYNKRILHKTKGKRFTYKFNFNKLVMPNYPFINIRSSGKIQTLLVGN
Summary of the method: as §1

ETV6 = ETV6 (Homo sapiens, UniProt P41212 1-452)
Chain of ETV6 (P41212 whole entry): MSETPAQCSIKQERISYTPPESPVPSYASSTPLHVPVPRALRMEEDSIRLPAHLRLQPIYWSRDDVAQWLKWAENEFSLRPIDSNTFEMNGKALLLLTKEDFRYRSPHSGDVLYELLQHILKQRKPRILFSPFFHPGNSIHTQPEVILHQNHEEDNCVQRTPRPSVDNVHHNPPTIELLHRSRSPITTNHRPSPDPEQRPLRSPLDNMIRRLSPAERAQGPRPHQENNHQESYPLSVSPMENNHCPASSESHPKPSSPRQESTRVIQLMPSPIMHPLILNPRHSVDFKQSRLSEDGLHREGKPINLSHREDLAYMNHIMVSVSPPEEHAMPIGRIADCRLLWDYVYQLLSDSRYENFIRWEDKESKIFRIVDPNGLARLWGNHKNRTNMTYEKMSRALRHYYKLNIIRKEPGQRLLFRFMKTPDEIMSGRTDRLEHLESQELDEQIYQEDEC
Summary of the method: as §1

Sequence: GATCCA
- binding signal (ELK1): 1.08 fold enrichment (6-mer frequency, TF over GST control)
- binding signal (GABPA): 1.16 fold enrichment (6-mer frequency, TF over GST control)
- binding signal (ERG): 1.03 fold enrichment (6-mer frequency, TF over GST control)
- binding signal (ELF1): 1.04 fold enrichment (6-mer frequency, TF over GST control)
- binding signal (EHF): 1.07 fold enrichment (6-mer frequency, TF over GST control)
- binding signal (SPIB): 1.08 fold enrichment (6-mer frequency, TF over GST control)
- binding signal (ELK3): 1.02 fold enrichment (6-mer frequency, TF over GST control)
- binding signal (ELF4): 1.05 fold enrichment (6-mer frequency, TF over GST control)
- binding signal (ELK4): 1.03 fold enrichment (6-mer frequency, TF over GST control)
- binding signal (ELF3): 1.15 fold enrichment (6-mer frequency, TF over GST control)
- binding signal (ETV1): 1.07 fold enrichment (6-mer frequency, TF over GST control)
- binding signal (ERF): 1.03 fold enrichment (6-mer frequency, TF over GST control)
- binding signal (ETV3L): 1.06 fold enrichment (6-mer frequency, TF over GST control)
- binding signal (ETS2): 1.09 fold enrichment (6-mer frequency, TF over GST control)
- binding signal (SPDEF): 1.17 fold enrichment (6-mer frequency, TF over GST control)
- binding signal (ETV3): 1.05 fold enrichment (6-mer frequency, TF over GST control)
- binding signal (ETV6): 1.05 fold enrichment (6-mer frequency, TF over GST control)
